Data on eleven molecules can be found in PubChem BioAssay (Tox21).

Assay [1] can be described thus: qHTS assay to identify small molecule agonists of the vitamin D receptor (VDR) signaling pathway - cell viability counter screen (AID 743224). Also: nearly all actives have a fitted effect of over 50% in size. Also: potency is read from the fitted curve at half-maximal effect. In short, it runs like this: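 Here cell health was gauged by luminescent ATP detection (CellTiter-Glo, 30 min RT) in VDR-bla cells that had been incubated with test compounds for 16 h at 37C and 5% CO2.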
Background: Quantitative high-throughput screening tests each substance at several concentrations.

A short description of assay [2]: qHTS assay to identify small molecule agonists of the NFkB signaling pathway (AID 1159509; active = well fitted curve in the direction sought with a large enough effect in the signal ratio in the repeat runs, not every such curve was filed as active; the % refers to the signal ratio). In short, it runs like this: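 NFkB-bla ME-180 cells with a beta-lactamase reporter under an NF-kB response element were plated overnight, treated with compounds in DMSO for 5 hr at 37 C, then loaded with FRET substrate for 1.5 hr at room temperature.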
Assay [3] is described as follows: qHTS assay to identify small molecule agonists of the endoplasmic reticulum stress response signaling pathway - cell viability counter screen (AID 1159517; calls by dose curve; also: nearly all actives have a fitted effect of over 50% in size; also: potency is read from the fitted curve at half-maximal effect). In short, it runs like this:
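Counter-screen wells were identical to the reporter wells. Cells were plated at 1,500 per well and dosed for 5 hr, then read for luminescence 30 min after CellTiter-Glo addition.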

The nature of assay [4]: qHTS assay to identify small molecule antagonists of the retinoid-related orphan receptor gamma (ROR-gamma) signaling pathway - cell viability counter screen (AID 1159520). Also: nearly all actives have a fitted effect of over 50% in size. Also: potency is read from the fitted curve at half-maximal effect. A digest of the protocol: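 Tet-on ROR gamma CHO cells were given compounds for 2 hr, then doxycycline hyclate at 1 uM final, and incubated 16 hr at 37 C. Viability was measured as ATP content by CellTiter-Glo luminescence.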

A short description of assay [5]: qHTS assay to identify small molecule agonists of the AP-1 signaling pathway - cell viability counter screen (AID 1159525; calls by dose curve; also: nearly all actives have a fitted effect of over 55% in size; also: potency is read from the fitted curve at half-maximal effect). In short, it runs like this: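 AP-1-bla ME-180 cells in Opti-MEM with 0.5% dialyzed FBS, compound exposure 5 h at 37 C in 15-point titration. Viability read in the same wells as ATP content by CellTiter-Glo luminescence, normalised to tetra-n-octylammonium bromide and DMSO controls.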

Assay [6] is described as follows: qHTS assay to identify small molecule agonists of the AP-1 signaling pathway (AID 1159526; calls by dose curve).
Assay [7] has as its target Retinoic acid receptor RXR-alpha (Homo sapiens) (UniProt P19793). The assay is described as follows: qHTS assay to identify small molecule agonists of the RXR signaling pathway (AID 1159527; calls by dose curve; also: nearly all actives have a fitted effect of over 35% in size). A digest of the protocol: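 Compounds in DMSO were added to RXR-alpha-UAS-bla HEK 293T cells kept in 2% charcoal-stripped serum, and incubated 16 hr at 37 C with 5% CO2. Reporter signal came from a 2 hr B/G FRET substrate step.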

The nature of assay [8]: qHTS assay to identify small molecule agonists of the RXR signaling pathway - cell viability counter screen (AID 1159529). Also: nearly all actives have a fitted effect of over 50% in size. Also: potency is read from the fitted curve at half-maximal effect. In short, it runs like this: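 Counter screen: CellTiter-Glo luminescence. Cells: RXR-alpha-UAS-bla HEK 293T. Medium: 2% charcoal-stripped FBS. Treatment: 16 h, 37 C. Reagent incubation: 30 min, RT.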
The nature of assay [9]: qHTS assay to identify small molecule antagonists of the retinoid acid receptor (RAR) signaling pathway - cell viability counter screen (AID 1159551). Also: nearly all actives have a fitted effect of over 35% in size. A digest of the protocol: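 Seed C3RL4 cells; next day add compound, then retinol to 1 uM final; incubate 6 h at 37 C; add CellTiter-Glo; read luminescence after 30 min at RT.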
Assay [10] is described as follows: qHTS assay to identify small molecule antagonists of the retinoic acid receptor (RAR) signaling pathway (AID 1159552; also: nearly all actives have a fitted effect of over 50% in size). In short, it runs like this: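 Antagonism of retinol-induced RARE reporter activity was measured in C3RL4 cells. Exposure to compounds and 1 uM final retinol lasted 6 hr at 37 C, with luminescence as endpoint.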
A short description of assay [11]: qHTS assay to identify small molecule agonists of the retinoic acid receptor (RAR) signaling pathway (AID 1159553). As to conditions: C3RL4 RARE luciferase reporter, agonist, 6 h; activation: at 73.3 µM (top of the series). A digest of the protocol:
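Activation of retinol signaling was monitored via a RARE luciferase reporter in C3RL4 cells. After 6 hr compound treatment at 37 C, detection reagent was added for 30 min at room temperature before luminescence reading.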

The nature of assay [12]: qHTS assay to identify small molecule antagonists of the vitamin D receptor (VDR) signaling pathway - cell viability counter screen (AID 743225). Also: nearly all actives have a fitted effect of over 50% in size. A digest of the protocol:
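Same-well multiplex: following 16 h treatment of HEK 293T cells carrying a UAS-driven beta-lactamase reporter with compound and agonist (3 nM final), and a 2 h FRET substrate step, CellTiter-Glo was added and luminescence read after 30 min.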

The target of assay [13] is Nuclear receptor ROR-gamma (Homo sapiens) (UniProt P51449). The assay is described as follows: qHTS assay to identify small molecule antagonists of the retinoid-related orphan receptor gamma (ROR-gamma) signaling pathway (AID 1159521; also: nearly all actives have a fitted effect of over 50% in size; also: potency is read from the fitted curve at half-maximal effect). In short, it runs like this: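 Inducible-expression reporter assay: doxycycline (1 uM final) switched on RORγ in CHO cells bearing a ROR response element-luciferase construct, with test compounds present from 2 h beforehand. Decreased luminescence after 16 h defined antagonist activity.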

Molecules are shown by their SMILES. Several values for one entry are separate records, joined by “and”; a condition that tells them apart may be missing. Equal entries are not always repeated. Records with an inconclusive call do not appear. Activity calls are given as the source filed them. Unless noted, calls follow the shape of the dose curve; as a rule, active = well fitted curve in the direction sought with a large enough effect in the repeat runs; inconclusive = weak or mixed curves; inactive = no such curve, though single readings can be large; an effect the other way counts as inactive or inconclusive.

Retinoic acid receptor RXR-alpha (Homo sapiens), sequence (P19793 whole entry, looked up): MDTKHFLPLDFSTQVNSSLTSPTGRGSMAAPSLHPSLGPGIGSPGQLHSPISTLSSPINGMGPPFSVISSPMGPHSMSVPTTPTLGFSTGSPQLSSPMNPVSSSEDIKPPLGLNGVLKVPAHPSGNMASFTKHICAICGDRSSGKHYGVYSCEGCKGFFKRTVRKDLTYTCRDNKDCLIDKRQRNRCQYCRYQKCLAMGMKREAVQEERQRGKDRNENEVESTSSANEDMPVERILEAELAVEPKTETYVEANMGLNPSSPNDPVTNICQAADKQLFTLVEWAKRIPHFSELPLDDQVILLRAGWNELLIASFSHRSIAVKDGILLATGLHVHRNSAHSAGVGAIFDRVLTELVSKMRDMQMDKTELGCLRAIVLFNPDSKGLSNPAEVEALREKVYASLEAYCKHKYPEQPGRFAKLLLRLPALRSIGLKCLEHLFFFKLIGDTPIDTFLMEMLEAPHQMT

Regarding `Cc1ccccc1N=C(N)Nc1ccccc1C`, the Potency entry in assay [1], in assay [2], in assay [3], in [4], in assay [5] and in assay [6] was “inactive” in each case. For the same molecule, the Potency entry in assay [7], in assay [8], in assay [9], in assay [10] and in [11] was “inactive” each time.
As to `CC(C)=CCC1C(=O)N(c2ccccc2)N(c2ccccc2)C1=O`, the Potency entry in assay [1], in [12], in assay [2], in assay [3], in assay [4] and in assay [13] was “inactive” each time. Further, the Potency entry in [5], in assay [6], in [8], in assay [9], in assay [10] and in assay [11] was “inactive” in each case.
With `CC(=O)OCC[N+](C)(C)C`, the Potency entry in [1], in assay [12], in assay [2], in [3], in assay [4] and in assay [13] was “inactive” throughout. In addition, the Potency result in assay [5], in [8], in assay [9], in [10] and in assay [11] was “inactive” in each case.
With `O=C=Nc1cccc(C(F)(F)F)c1`, the Potency result in assay [2], in assay [3], in assay [4], in assay [5], in assay [6] and in assay [7] was “inactive” throughout. In addition, the Potency entry in assay [9] was “inactive”.
Consider `CC(C)=CCC/C(C)=C/CC/C(C)=C/C(=O)OCC(=O)[C@@]1(O)CC[C@H]2[C@@H]3CCC4=CC(=O)C=C[C@]4(C)[C@H]3[C@@H](O)C[C@@]21C`, for which the values for the Potency in [1] and in assay [13] were 26.6 µM (active) and 6.68 µM (active), respectively. The Potency result in [2], in assay [3], in [4], in assay [5], in assay [6] and in assay [8] was “inactive” throughout. The Potency result in assay [9] and in assay [11] was “inactive” in each case.
Turning to `COC(=O)CCS`, the Potency result in assay [1], in assay [12], in [2], in [3], in assay [4] and in [13] was “inactive” throughout. Besides, the Potency result in assay [5], in assay [6], in assay [7], in assay [8] and in assay [9] was “inactive” throughout.
`CC(C)c1nc(CN(C)C(=O)N[C@H](C(=O)N[C@@H](Cc2ccccc2)C[C@H](O)[C@H](Cc2ccccc2)NC(=O)OCc2cncs2)C(C)C)cs1`: the Potency result in assay [1], in assay [2], in assay [4], in assay [13], in assay [6] and in [9] was “inactive” throughout. In addition, the Potency result in assay [10] and in [11] was “inactive” in each case. Moreover, the Potency is 15.1 µM (active) in assay [3], 19 µM (active) in assay [5] and 9.52 µM (active) in assay [8].
Regarding `Cc1cc(C)cc(N)c1`, the Potency result in assay [1], in assay [12], in [2], in assay [3], in assay [4] and in assay [13] was “inactive” throughout. The Potency result in assay [5], in assay [6], in assay [7], in assay [8] and in assay [9] was “inactive” each time.
Consider `Cc1ccco1`, for which the Potency result in assay [1], in assay [12], in [2], in [4], in assay [13] and in [5] was “inactive” throughout. Further, the Potency entry in assay [6], in assay [8] and in assay [9] was “inactive” each time.
As to `c1ccc2sc(SN(C3CCCCC3)C3CCCCC3)nc2c1`, the Potency entry in [1], in assay [12], in assay [2], in [3], in [4] and in [13] was “inactive” in each case. Moreover, the Potency entry in assay [5], in assay [6], in [8] and in assay [9] was “inactive” in each case.
With `C[C@@H]1CC(=O)NN=C1c1ccc(NN=C(C#N)C#N)cc1`, the Potency entry in [1], in [12], in [2], in assay [3], in assay [5] and in assay [8] was “inactive” each time. The Potency entry in assay [9] and in assay [10] was “inactive” in each case. Further, the Potency is 2.98 µM (active) and 2.11 µM (active) in assay [4]; 4.22 µM (active) in [13].
